According to PubChem BioAssay (NCATS):
“And” between values parts separate entries of the source, which are not always exact repeats. Identical values can stand only once. Records with an inconclusive call do not appear. Where a call stands in place of a potency, no number is given. The source made the active and inactive calls. Calls come from the whole dose curve; as a rule, active = well fitted cell-killing curve with a large enough effect; inconclusive = small, poorly fitted or top-dose-only effect; inactive = flat fitted curve, though single readings scatter.

assay: Cell Viability - LYMP2-018 (AID 985); conditions: LYMP2-018 lymphoblastoid cells, viability (qHTS); series mostly up to 92.2 µM;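 note: compound exposure lasted 24 hr at 37 °C; nearly all actives have a fitted effect of over 50% in size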
Summary of the method: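 Seed 2500 lymphoblastoid cells per well, incubate 5 hr at 37 C, add compound and incubate 24 hr at 37 C, add CellTiter-Glo, wait 30 min at room temperature, then read luminescence.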
Potency is the fitted concentration of half-maximal effect.

SMILES	Potency
Oc1ccc(Cl)cc1Cc1ccccc1	inactive
CNCC(O)c1ccc(O)cc1 (stereo not drawn)	inactive
NCC(O)c1ccc(O)cc1 (stereo not drawn)	inactive
Clc1ccc(COC(Cn2ccnc2)c2ccc(Cl)cc2Cl)cc1 (stereo not drawn)	50.1 µM (active)
CCCC(C)(COC(N)=O)COC(=O)NC(C)C (stereo not drawn)	inactive
OCCOc1ccccc1	inactive
CCOP(=S)(OCC)Oc1cc(C)nc(C(C)C)n1	inactive
CC(=O)Oc1ccccc1C(=O)Nc1ncc([N+](=O)[O-])s1	39.8 µM (active)
c1ccc2c(c1)Nc1ccccc1S2	inactive
Oc1cccc2cccnc12	12.6 µM (active) and 10 µM (active)
Oc1ccccc1-c1ccccc1	inactive
N[C@@H](Cc1ccc(N(CCCl)CCCl)cc1)C(=O)O	25.1 µM (active)

assay: Cell Viability - LYMP2-020 (AID 986); conditions: series mostly up to 92.2 µM;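 note: cells exposed to compound for 24 h at 37 °C; nearly all actives have a fitted effect of over 55% in size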
Summary of the method: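 Seed 2500 cells per well and incubate 5 hr at 37 C. Add compounds at a concentration series and incubate 24 hr at 37 C. Add CellTiter-Glo, wait 30 min at RT, read luminescence, and fit a Hill curve for AC50.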

SMILES	Potency
Oc1ccc(Cl)cc1Cc1ccccc1	inactive
CNCC(O)c1ccc(O)cc1 (stereo not drawn)	inactive
NCC(O)c1ccc(O)cc1 (stereo not drawn)	inactive
CC(COc1ccccc1)N(CCCl)Cc1ccccc1 (stereo not drawn)	50.1 µM (active)
CCCC(C)(COC(N)=O)COC(=O)NC(C)C (stereo not drawn)	inactive
OCCOc1ccccc1	inactive
CCOP(=S)(OCC)Oc1cc(C)nc(C(C)C)n1	inactive
c1ccc2c(c1)Nc1ccccc1S2	inactive
Oc1cccc2cccnc12	12.6 µM (active) and 10 µM (active)
Oc1ccccc1-c1ccccc1	inactive
N[C@@H](Cc1ccc(N(CCCl)CCCl)cc1)C(=O)O	39.8 µM (active)

assay: Cell Viability - LYMP2-022 (AID 987); conditions: LYMP2-022 lymphoblastoid cell viability; series mostly up to 92.2 µM; note: nearly all actives have a fitted effect of over 55% in size
Summary of the method: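 Cells were seeded at 2500 per well, rested 5 hr at 37 C, and treated with titrated compounds for 24 hr at 37 C. Cellular ATP was then quantified by luciferase luminescence, and AC50 values were derived from Hill-modelled concentration-response curves.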

SMILES	Potency
Oc1ccc(Cl)cc1Cc1ccccc1	inactive
CNCC(O)c1ccc(O)cc1 (stereo not drawn)	inactive
NCC(O)c1ccc(O)cc1 (stereo not drawn)	inactive
CCCC(C)(COC(N)=O)COC(=O)NC(C)C (stereo not drawn)	inactive
OCCOc1ccccc1	inactive
CCOP(=S)(OCC)Oc1cc(C)nc(C(C)C)n1	inactive
c1ccc2c(c1)Nc1ccccc1S2	inactive
Oc1cccc2cccnc12	10 µM (active) and 6.31 µM (active)
Oc1ccccc1-c1ccccc1	inactive
N[C@@H](Cc1ccc(N(CCCl)CCCl)cc1)C(=O)O	15.8 µM (active)
